Here are results for 14 molecules from PubChem BioAssay (NCI).

Test systems include DU-145 prostate; MALME-3M melanoma; MDA-MB-231 breast; RXF 393 renal; SF-268 CNS; SF-295 CNS; SF-539 CNS; UACC-257 melanoma; M14 melanoma.
Common to all, as to test: NCI-60 one-dose screen, 48 h (100 = growth as untreated, 0 = no growth, -100 = all killed)
Holding throughout (details): 10 µM unless noted

This is part of a sample that, as a whole, favours compounds with a hit. Of some 83,000 tested, about 20% had one in any assay.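 How to read the values: 0–100, growth inhibition (40 = 60% inhibited); 0, no net growth; -100 to 0, cell death (-40 = 40% of starting cells died; -100 = all dead).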 A number with no mark means an inactive call. The source made the active and inactive calls. Rule for the calls: active = growth percent below 10; inactive = the rest.

For the molecule `N#Cc1c(-c2cccc([N+](=O)[O-])c2)nc(SCC(=O)c2ccc(Cl)cc2)[nH]c1=O`, the growth in the assay on DU-145 prostate is 105%; in the assay with MALME-3M melanoma, 99.9%; with MDA-MB-231 breast, 99.3%; in the assay with RXF 393 renal, 102%; in the assay with SF-268 CNS, 97.7%; in the assay with SF-295 CNS it was 104%. The growth in the assay with SF-539 CNS was 100%; in the assay with UACC-257 melanoma, 105%; with M14 melanoma it was 100%.

Regarding `OCc1cnccc1NCCCCOc1ccc(Oc2ccccc2)cc1`, the growth in the assay on DU-145 prostate is 80.2%; in the assay on MALME-3M melanoma, 58%; in the assay with MDA-MB-231 breast it was 62.6%; with RXF 393 renal, 66.1%; in the assay on SF-268 CNS it was 80.9%; in the assay with SF-295 CNS, 51.5%. The growth was 67.3% with SF-539 CNS, 54.5% with UACC-257 melanoma and 53.6% in the assay on M14 melanoma.

As to `COc1cc(C(=O)Nc2cc3c(cc2Oc2cc(C)cc(C)c2)C(=O)N(C)[C@@H](CC(=O)N(C)O)C(=O)N3)c(Br)c(OC)c1OC`, the growth is -31.7% (active) in the assay with DU-145 prostate; -55.3% (active) in the assay with MALME-3M melanoma; -34.3% (active) with MDA-MB-231 breast; -56.7% (active) in the assay with RXF 393 renal; -27.1% (active) in the assay with SF-268 CNS; -34.6% (active) with SF-295 CNS. The values for the growth in the assay with SF-539 CNS, in the assay with UACC-257 melanoma and in the assay on M14 melanoma were -46.7% (active), -12.4% (active) and -88.2% (active), respectively.

Take `O=C1c2c(c3c4cccc(F)c4[nH]c3c3ccc4ccccc4c23)C(=O)N1O`: the growth in the assay on DU-145 prostate was 55.1%; in the assay on MALME-3M melanoma, 76.8%; in the assay with MDA-MB-231 breast, 70.8%; with RXF 393 renal, 46.9%; in the assay on SF-268 CNS it was 32.5%; in the assay on SF-295 CNS, 47.9%. For the same molecule, the growth in the assay with SF-539 CNS is 40.4%; in the assay with UACC-257 melanoma, 67.5%; in the assay with M14 melanoma, 38.3%.

As for `O=C1Nc2ccccc2/C1=C\c1c(-c2ccccc2)nc2ccccn12`, the growth in the assay on DU-145 prostate was 63.5%; in the assay on MALME-3M melanoma, 43.6%; in the assay on MDA-MB-231 breast, 59.2%; with RXF 393 renal, 26.8%; in the assay with SF-268 CNS, 51.2%; in the assay with SF-295 CNS, 24%. The growth is 49.6% in the assay with SF-539 CNS, 87.6% with UACC-257 melanoma and 3.79% (active) with M14 melanoma.

In the case of `CN1C(N2CCN(S(=O)(=O)c3ccccc3)CC2)=NS(=O)(=O)c2ccccc21`, the growth in the assay on DU-145 prostate is 139%; in the assay on MALME-3M melanoma it was 103%; in the assay on MDA-MB-231 breast it was 104%; in the assay with RXF 393 renal, -6.07% (active); in the assay on SF-268 CNS, 101%; in the assay with SF-295 CNS, 39.9%. Besides, the growth in the assay on SF-539 CNS is 111%; in the assay with UACC-257 melanoma, 61.5%; in the assay with M14 melanoma, 99.8%.

With `NS(=O)(=O)c1ccc(CCN2C(=O)C3C(C2=O)C2(Cl)C(Cl)=C(Cl)C3(Cl)C2(Cl)Cl)cc1` (stereo unspecified), the growth with DU-145 prostate was 96.5%; with MALME-3M melanoma, 90.5%; with MDA-MB-231 breast it was 92.9%; in the assay with RXF 393 renal, 109%; in the assay with SF-268 CNS, 102%; in the assay on SF-295 CNS, 94%. Further, the growth in the assay with SF-539 CNS was 92.5%; in the assay with UACC-257 melanoma, 110%; in the assay on M14 melanoma, 94.5%.

Regarding `CNCCOc1nc2c3cnccc3cc(-c3cc(OC)c(OC)c(OC)c3)c2c2ccncc12`, the growth with DU-145 prostate is -13.7% (active); in the assay on MALME-3M melanoma, -80.2% (active); in the assay with MDA-MB-231 breast, -9.1% (active); in the assay with RXF 393 renal, -85.7% (active); with SF-268 CNS, -9.41% (active); in the assay on SF-295 CNS, -20.7% (active). Also, the growth in the assay on SF-539 CNS was -59.5% (active); in the assay with UACC-257 melanoma, -43.1% (active); in the assay on M14 melanoma, -67.8% (active).

Consider `COc1ccc(/C=C/c2nc(Nc3cccc(NC(C)=O)c3)c3ccccc3n2)cc1`, for which the growth in the assay with DU-145 prostate was 88.7%; in the assay with MALME-3M melanoma it was 102%; in the assay with MDA-MB-231 breast, 85.3%; in the assay with RXF 393 renal, 104%; in the assay on SF-268 CNS, 92.1%; in the assay on SF-295 CNS, 83.1%. For the same molecule, the growth was 98.5% in the assay with SF-539 CNS, 95.6% with UACC-257 melanoma and 72.9% with M14 melanoma.

With `N#CC1=C(N)Oc2c(ccc3ccccc23)C1c1ccccc1Cl` (stereo unspecified), the growth in the assay on DU-145 prostate was 17.1%; in the assay on MALME-3M melanoma, 52%; in the assay with MDA-MB-231 breast, 9.2% (active); in the assay with RXF 393 renal, 17.9%; in the assay with SF-268 CNS, 51%; in the assay with SF-295 CNS, 8.26% (active). The growth was -13.5% (active) in the assay on SF-539 CNS, 60.1% in the assay with UACC-257 melanoma and 12.5% in the assay with M14 melanoma.

Regarding `COc1cc(C2C3=C(COC3=O)N(CCO)c3cc4c(cc32)OCO4)cc(OC)c1OC` (stereo unspecified), the growth is 5.4% (active) in the assay on DU-145 prostate; 56.3% in the assay with MALME-3M melanoma; -1.03% (active) in the assay on MDA-MB-231 breast; -5.54% (active) with RXF 393 renal; 41.3% in the assay with SF-268 CNS; 21.4% in the assay with SF-295 CNS. The results for the growth with SF-539 CNS, in the assay with UACC-257 melanoma and in the assay with M14 melanoma were -51.6% (active), 60.8% and -19.6% (active), respectively.

For the molecule `COc1cc(C2C3=C(COC3=O)N(CCO)c3cc4c(cc32)CCC4)cc(OC)c1OC` (stereo unspecified), the growth is -23.7% (active) with DU-145 prostate; 54.9% with MALME-3M melanoma; 1.31% (active) in the assay on MDA-MB-231 breast; 26.5% in the assay on RXF 393 renal; 22% in the assay on SF-268 CNS; -23.6% (active) in the assay with SF-295 CNS. Also, the growth in the assay on SF-539 CNS is -29.8% (active); in the assay on UACC-257 melanoma, 52.9%; with M14 melanoma, -34% (active).

As to `C=CCn1c(-c2ccc(-c3nc4ccc(C)cc4[nH]3)cc2)n[nH]c1=S`, the growth was 111% in the assay with DU-145 prostate; 96.6% in the assay with MALME-3M melanoma; 90.7% with MDA-MB-231 breast; 110% in the assay with RXF 393 renal; 112% in the assay with SF-268 CNS; 92.1% in the assay on SF-295 CNS. The growth in the assay with SF-539 CNS is 97%; in the assay with UACC-257 melanoma, 102%; in the assay on M14 melanoma, 98%.

Consider `CCNc1nc2cc(Nc3ccnc4cc(Cl)ccc34)ccc2o1`, for which the growth in the assay on DU-145 prostate was 86.2%; in the assay on MALME-3M melanoma, 91.7%; in the assay with MDA-MB-231 breast it was 64.3%; in the assay on RXF 393 renal it was 66.5%; in the assay on SF-268 CNS, 81.1%; with SF-295 CNS, 55.2%. The growth in the assay on SF-539 CNS is 65.9%; in the assay with UACC-257 melanoma, 83.5%; with M14 melanoma, 61%.
